# Assay results from PMC7862700, “An all-to-all approach to the identification of sequence-specific readers for epigenetic DNA modifications on cytosine”.
# Legend:
# Assay in all cases: DAPPL (digital affinity profiling via proximity ligation, sequencing); 10 mM Tris-HCl pH 7.5, 50 mM NaCl, 1 mM DTT, 4% glycerol, room temperature, 30 min; GST-TFs on glutathione beads, 16-mer random dsDNA library, 0.1% formaldehyde crosslink after washing; high values mean tight binding
# Conditions in all cases: protein: recombinant; tags: N-terminal GST; dsDNA, one strand shown
# ETV1 = ETV1 (Homo sapiens, UniProt P50549 1-477)
# How it was run: (§1)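 Binding signal is each hexamer's read frequency for a factor divided by its frequency in the tag-only sample. The factors were GST-fused human transcription factors from yeast, captured on glutathione beads, DNA-barcoded and pooled with that sample. Pools were incubated with 200 nmole of a random double-stranded 16-mer DNA library in Tris/NaCl/DTT/glycerol buffer at room temperature for 30 min, then washed, crosslinked with 0.1% formaldehyde, proximity-ligated with BsaI/T4 ligase (1 h, 37 °C), PCR-amplified and sequenced on an Illumina NextSeq500.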
# ERF = target: T1, ERF (Homo sapiens, UniProt P50548 1-548)
# T1 sequence: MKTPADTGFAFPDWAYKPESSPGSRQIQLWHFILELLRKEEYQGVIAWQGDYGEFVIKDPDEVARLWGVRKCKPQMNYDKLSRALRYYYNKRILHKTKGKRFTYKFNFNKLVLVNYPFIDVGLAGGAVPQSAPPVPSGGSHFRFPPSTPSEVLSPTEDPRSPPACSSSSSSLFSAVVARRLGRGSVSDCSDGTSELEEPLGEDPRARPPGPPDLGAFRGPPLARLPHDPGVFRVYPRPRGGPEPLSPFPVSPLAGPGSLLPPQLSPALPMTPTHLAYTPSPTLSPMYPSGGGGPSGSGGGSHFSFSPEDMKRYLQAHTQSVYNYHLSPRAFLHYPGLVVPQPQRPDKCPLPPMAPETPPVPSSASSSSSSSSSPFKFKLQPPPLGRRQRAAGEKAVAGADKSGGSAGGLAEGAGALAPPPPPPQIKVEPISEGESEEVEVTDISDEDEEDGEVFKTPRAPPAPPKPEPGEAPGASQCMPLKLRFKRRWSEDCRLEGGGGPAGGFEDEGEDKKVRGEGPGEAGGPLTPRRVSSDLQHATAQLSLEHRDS
# How it was run: as §1
# ETV3L = target: T2, ETV3L (Homo sapiens, UniProt Q6ZN32 1-361)
# T2 sequence: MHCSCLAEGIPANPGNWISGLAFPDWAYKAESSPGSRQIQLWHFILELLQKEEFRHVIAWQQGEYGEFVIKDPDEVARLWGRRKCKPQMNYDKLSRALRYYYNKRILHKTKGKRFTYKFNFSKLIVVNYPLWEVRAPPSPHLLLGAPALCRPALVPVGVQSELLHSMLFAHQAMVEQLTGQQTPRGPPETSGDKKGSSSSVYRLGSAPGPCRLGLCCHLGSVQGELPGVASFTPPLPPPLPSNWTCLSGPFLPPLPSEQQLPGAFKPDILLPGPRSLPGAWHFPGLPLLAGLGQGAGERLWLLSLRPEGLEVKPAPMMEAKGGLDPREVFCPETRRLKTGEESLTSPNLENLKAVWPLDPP
# How it was run: as §1
# ETS2 = target: T3, ETS2 (Homo sapiens, UniProt P15036 1-469)
# T3 sequence: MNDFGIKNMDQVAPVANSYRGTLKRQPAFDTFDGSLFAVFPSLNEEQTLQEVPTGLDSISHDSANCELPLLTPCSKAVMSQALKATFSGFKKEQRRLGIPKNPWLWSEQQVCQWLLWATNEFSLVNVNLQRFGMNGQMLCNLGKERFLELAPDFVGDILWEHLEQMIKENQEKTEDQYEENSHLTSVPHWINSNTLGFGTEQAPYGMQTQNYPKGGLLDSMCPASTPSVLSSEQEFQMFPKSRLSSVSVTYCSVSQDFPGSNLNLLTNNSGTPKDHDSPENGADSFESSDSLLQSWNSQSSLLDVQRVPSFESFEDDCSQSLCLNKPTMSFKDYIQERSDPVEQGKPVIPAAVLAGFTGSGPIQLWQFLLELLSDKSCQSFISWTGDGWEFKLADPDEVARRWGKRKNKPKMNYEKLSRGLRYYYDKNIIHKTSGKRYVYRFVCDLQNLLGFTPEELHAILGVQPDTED
# How it was run: as §1
# SPDEF = target: T4, SPDEF (Homo sapiens, UniProt O95238 1-335)
# T4 sequence: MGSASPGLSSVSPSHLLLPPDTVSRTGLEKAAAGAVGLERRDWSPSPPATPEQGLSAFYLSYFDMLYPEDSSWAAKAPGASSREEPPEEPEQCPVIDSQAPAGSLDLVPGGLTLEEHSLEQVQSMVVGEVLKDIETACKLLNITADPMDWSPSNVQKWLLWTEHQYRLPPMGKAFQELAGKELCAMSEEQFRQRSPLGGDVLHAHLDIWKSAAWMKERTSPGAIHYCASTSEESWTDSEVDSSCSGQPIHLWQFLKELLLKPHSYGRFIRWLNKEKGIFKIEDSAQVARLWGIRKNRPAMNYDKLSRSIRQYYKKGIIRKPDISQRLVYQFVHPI
# How it was run: as §1
# ETV7 = target: T5, ETV7 (Homo sapiens, UniProt Q9Y603 1-341)
# T5 sequence: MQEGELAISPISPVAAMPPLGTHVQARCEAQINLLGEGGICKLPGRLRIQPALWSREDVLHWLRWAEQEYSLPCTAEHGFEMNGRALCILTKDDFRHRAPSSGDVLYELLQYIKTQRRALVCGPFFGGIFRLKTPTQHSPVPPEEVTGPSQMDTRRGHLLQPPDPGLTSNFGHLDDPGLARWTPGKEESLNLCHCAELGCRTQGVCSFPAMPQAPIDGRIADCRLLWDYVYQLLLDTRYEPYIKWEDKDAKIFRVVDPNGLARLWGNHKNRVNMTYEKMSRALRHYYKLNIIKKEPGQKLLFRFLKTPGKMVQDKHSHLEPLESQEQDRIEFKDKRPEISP
# How it was run: as §1
# ELF5 = target: T6, ELF5 (Homo sapiens, UniProt Q9UKW6-2 1-255)
# T6 sequence: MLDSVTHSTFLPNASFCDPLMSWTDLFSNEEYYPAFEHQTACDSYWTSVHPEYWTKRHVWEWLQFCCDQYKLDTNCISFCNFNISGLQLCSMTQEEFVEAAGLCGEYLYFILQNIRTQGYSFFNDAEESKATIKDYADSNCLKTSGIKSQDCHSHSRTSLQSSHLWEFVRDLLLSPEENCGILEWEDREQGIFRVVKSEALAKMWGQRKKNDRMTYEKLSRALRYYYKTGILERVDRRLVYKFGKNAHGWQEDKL
# How it was run: as §1
# ETV3 = target: T7, ETV3 (Homo sapiens, UniProt P41162-2 1-143)
# T7 sequence: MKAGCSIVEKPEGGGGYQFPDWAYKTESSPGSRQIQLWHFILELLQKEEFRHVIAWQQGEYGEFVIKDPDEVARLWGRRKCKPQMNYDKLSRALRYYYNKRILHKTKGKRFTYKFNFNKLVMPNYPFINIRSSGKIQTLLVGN
# How it was run: as §1
# ETV6 = ETV6 (Homo sapiens, UniProt P41212 1-452)
# How it was run: as §1
# Chain of ETV6 (P41212 whole entry): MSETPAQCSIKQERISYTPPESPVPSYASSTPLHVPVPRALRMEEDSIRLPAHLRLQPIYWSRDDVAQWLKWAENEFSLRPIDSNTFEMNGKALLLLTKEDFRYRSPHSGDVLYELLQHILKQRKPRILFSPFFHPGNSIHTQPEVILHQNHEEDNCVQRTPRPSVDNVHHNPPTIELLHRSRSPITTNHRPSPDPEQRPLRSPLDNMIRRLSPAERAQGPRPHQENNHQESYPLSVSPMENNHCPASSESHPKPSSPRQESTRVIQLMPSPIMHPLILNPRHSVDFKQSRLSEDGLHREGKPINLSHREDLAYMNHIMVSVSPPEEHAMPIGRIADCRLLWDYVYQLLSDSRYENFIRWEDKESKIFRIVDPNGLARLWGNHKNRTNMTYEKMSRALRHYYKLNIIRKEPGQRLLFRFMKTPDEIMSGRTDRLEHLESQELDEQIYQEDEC
# Chain of ETV1 (P50549 whole entry, the tested form may be a part): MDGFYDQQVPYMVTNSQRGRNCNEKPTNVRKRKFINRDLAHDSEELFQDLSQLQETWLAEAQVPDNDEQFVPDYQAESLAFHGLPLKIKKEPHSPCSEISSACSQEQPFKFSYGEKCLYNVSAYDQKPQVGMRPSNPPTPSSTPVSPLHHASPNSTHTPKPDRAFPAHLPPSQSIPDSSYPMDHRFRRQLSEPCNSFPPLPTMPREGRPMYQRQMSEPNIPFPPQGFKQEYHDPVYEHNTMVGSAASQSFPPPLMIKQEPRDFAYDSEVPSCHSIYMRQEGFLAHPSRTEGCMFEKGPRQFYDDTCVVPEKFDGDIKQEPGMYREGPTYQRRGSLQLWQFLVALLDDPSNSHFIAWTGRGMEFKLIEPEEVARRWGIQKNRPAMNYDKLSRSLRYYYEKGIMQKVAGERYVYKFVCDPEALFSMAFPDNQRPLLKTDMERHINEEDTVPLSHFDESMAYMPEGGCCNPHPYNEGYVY
sequence,measurement,setting,value
TATCCG,binding signal,ETV1,"2.72 fold enrichment (6-mer frequency, TF over GST control)"
same,binding signal,ERF,"2.52 fold enrichment (6-mer frequency, TF over GST control)"
same,binding signal,ETV3L,"2.45 fold enrichment (6-mer frequency, TF over GST control)"
same,binding signal,ETS2,"2.55 fold enrichment (6-mer frequency, TF over GST control)"
same,binding signal,SPDEF,"3.8 fold enrichment (6-mer frequency, TF over GST control)"
same,binding signal,ETV7,"2.1 fold enrichment (6-mer frequency, TF over GST control)"
same,binding signal,ELF5,"3.31 fold enrichment (6-mer frequency, TF over GST control)"
same,binding signal,ETV3,"2.57 fold enrichment (6-mer frequency, TF over GST control)"
same,binding signal,ETV6,"2.38 fold enrichment (6-mer frequency, TF over GST control)"
